Laboratory results: PubChem BioAssay AID1159580 (chemical genetic matrix, 2015)
The campaign covered roughly 5,500 compounds. About 2,000 (36%) were called active. Inconclusive results (about 18%) are left out. Cut-off read from the data, not from the text of the source: active = normalized growth mostly below about 0.91 (no sharp cut-off); inconclusive = no clear call, values can overlap the other calls; inactive = mostly above about 0.92. The list shows a part of the results.

Assay: chemical genetic growth profiling, strain panel (AID 1159580);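 note: tested at 20 µM; growth read once vehicle control cultures reached saturation at 30 °C; 1 = growth at the plate median or of vehicle wells; lower values mean less growth of the strain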
Conditions: growth OD

Measured: normalized growth

CC1=NCCc2c1[nH]c1cc(O)ccc21
inactive: S. cerevisiae deletion strains, locus YJR075W, strain HOC1, stronger effect = lower value 0.988 | S. cerevisiae deletion strains, locus YKL009W, strain mrt4, stronger effect = lower value 0.951 | S. cerevisiae deletion strains, locus YKL068W, stronger effect = lower value 0.993 | S. cerevisiae deletion strains, locus YKL085W, strain MDH1 (second series), stronger effect = lower value 0.988 | S. cerevisiae deletion strains, locus YKL085W, strain MDH1, stronger effect = lower value 0.988 | S. cerevisiae deletion strains, locus YKL160W, strain elf1, stronger effect = lower value 0.955 | S. cerevisiae deletion strains, locus YKL190W, strain CNB1, stronger effect = lower value 0.999 | S. cerevisiae deletion strains, locus YKR001C, strain vps1, stronger effect = lower value 0.993 | S. cerevisiae deletion strains, locus YKR026C, strain gcn3, stronger effect = lower value 0.989 | S. cerevisiae deletion strains, locus YKR091W, strain srl3, stronger effect = lower value 0.988 | S. cerevisiae deletion strains, locus YLL001W, strain dnm1, stronger effect = lower value 0.984 | S. cerevisiae deletion strains, locus YLL026W, stronger effect = lower value 0.992 | S. cerevisiae deletion strains, locus YLL041C, strain sdh2, stronger effect = lower value 0.97 | S. cerevisiae deletion strains, locus YLR027C, strain aat2, stronger effect = lower value 0.985 | S. cerevisiae deletion strains, locus YLR039C, strain RIC1, stronger effect = lower value 0.993 | S. cerevisiae deletion strains, locus YLR058C, strain SHM2, stronger effect = lower value 0.971 | S. cerevisiae deletion strains, locus YLR102C, strain apc9, stronger effect = lower value 0.993 | S. cerevisiae deletion strains, locus YLR113W, strain HOG1, stronger effect = lower value 1 | S. cerevisiae deletion strains, locus YLR221C, strain rsa3, stronger effect = lower value 1.03 | S. cerevisiae deletion strains, locus YLR258W, strain gsy2, stronger effect = lower value 0.967 | S. cerevisiae deletion strains, locus YLR262C, strain YPT6 (second series), stronger effect = lower value 0.989 | S. cerevisiae deletion strains, locus YLR262C, strain YPT6, stronger effect = lower value 0.95 | S. cerevisiae deletion strains, locus YLR268W, strain sec22, stronger effect = lower value 1.05 | S. cerevisiae deletion strains, locus YLR320W, strain mms22, stronger effect = lower value 1.03 | S. cerevisiae deletion strains, locus YLR330W, strain CHS5, stronger effect = lower value 0.996 | S. cerevisiae deletion strains, locus YLR342W, strain FKS1 (second series), stronger effect = lower value 0.996 | S. cerevisiae deletion strains, locus YLR342W, strain FKS1, stronger effect = lower value 0.992 | S. cerevisiae deletion strains, locus YLR357W, strain rsc2, stronger effect = lower value 0.973 | S. cerevisiae deletion strains, locus YLR370C, strain arc18, stronger effect = lower value 0.973 | S. cerevisiae deletion strains, locus YLR371W, strain rom2, stronger effect = lower value 0.978 | S. cerevisiae deletion strains, locus YLR384C, strain iki3, stronger effect = lower value 0.994 | S. cerevisiae deletion strains, locus YLR418C, strain cdc73, stronger effect = lower value 0.995 | S. cerevisiae deletion strains, locus YML016C, strain PPZ1, stronger effect = lower value 0.997 | S. cerevisiae deletion strains, locus YML032C, strain rad52, stronger effect = lower value 0.995 | S. cerevisiae deletion strains, locus YML120C, strain ndi1, stronger effect = lower value 0.962 | S. cerevisiae deletion strains, locus YML124C, strain tub3, stronger effect = lower value 0.988 | S. cerevisiae deletion strains, locus YMR058W, strain fet3, stronger effect = lower value 0.994 | S. cerevisiae deletion strains, locus YMR078C, strain ctf18, stronger effect = lower value 0.979 | S. cerevisiae deletion strains, locus YMR125W, strain sto1, stronger effect = lower value 0.928 | S. cerevisiae deletion strains, locus YMR129W, stronger effect = lower value 0.986 | S. cerevisiae deletion strains, locus YMR205C, strain PFK2, stronger effect = lower value 0.95 | S. cerevisiae deletion strains, locus YMR223W, strain ubp8, stronger effect = lower value 0.961 | S. cerevisiae deletion strains, locus YMR231W, strain pep5, stronger effect = lower value 0.991 | S. cerevisiae deletion strains, locus YMR263W, strain SAP30, stronger effect = lower value 0.99 | S. cerevisiae deletion strains, locus YMR307W, strain GAS1, stronger effect = lower value 0.987 | S. cerevisiae deletion strains, locus YNL067W, strain RPL9B, stronger effect = lower value 1.02 | S. cerevisiae deletion strains, locus YNL071W, strain lat1, stronger effect = lower value 0.981 | S. cerevisiae deletion strains, locus YNL128W, strain TEP1, stronger effect = lower value 0.97 | S. cerevisiae deletion strains, locus YNL153C, strain GIM3, stronger effect = lower value 1 | S. cerevisiae deletion strains, locus YNL183C, strain NPR1, stronger effect = lower value 0.928 | S. cerevisiae deletion strains, locus YNL209W, strain ssb2, stronger effect = lower value 0.988 | S. cerevisiae deletion strains, locus YNL233W, strain BNI4, stronger effect = lower value 1 | S. cerevisiae deletion strains, locus YNL248C, strain rpa49, stronger effect = lower value 0.926 | S. cerevisiae deletion strains, locus YNL250W, strain rad50, stronger effect = lower value 0.981 | S. cerevisiae deletion strains, locus YNL271C, strain bni1, stronger effect = lower value 1 | S. cerevisiae deletion strains, locus YNL298W, strain CLA4, stronger effect = lower value 0.985 | S. cerevisiae deletion strains, locus YNL307C, strain MCK1, stronger effect = lower value 0.988 | S. cerevisiae deletion strains, locus YNL322C, strain KRE1 (second series), stronger effect = lower value 0.981 | S. cerevisiae deletion strains, locus YNL322C, strain KRE1, stronger effect = lower value 0.992 | S. cerevisiae deletion strains, locus YNR049C, strain mso1, stronger effect = lower value 0.97 | S. cerevisiae deletion strains, locus YNR052C, strain pop2, stronger effect = lower value 0.995 | S. cerevisiae deletion strains, locus YOL006C, strain TOP1, stronger effect = lower value 1.04 | S. cerevisiae deletion strains, locus YOL012C, strain htz1 1.3 | S. cerevisiae deletion strains, locus YOL147C, strain pex11, stronger effect = lower value 0.998 | S. cerevisiae deletion strains, locus YOR001W, strain rrp6, stronger effect = lower value 1.01 | S. cerevisiae deletion strains, locus YOR061W, strain CKA2, stronger effect = lower value 0.978 | S. cerevisiae deletion strains, locus YOR069W, strain VPS5, stronger effect = lower value 0.973 | S. cerevisiae deletion strains, locus YOR070C, strain gyp1, stronger effect = lower value 1.01 | S. cerevisiae deletion strains, locus YOR080W, strain dia2, stronger effect = lower value 1.01 | S. cerevisiae deletion strains, locus YOR083W, strain WHI5, stronger effect = lower value 0.954 | S. cerevisiae deletion strains, locus YOR106W, strain vam3, stronger effect = lower value 0.93 | S. cerevisiae deletion strains, locus YOR136W, strain idh2, stronger effect = lower value 0.985 | S. cerevisiae deletion strains, locus YOR144C, strain elg1, stronger effect = lower value 0.994 | S. cerevisiae deletion strains, locus YOR184W, strain ser1, stronger effect = lower value 0.969 | S. cerevisiae deletion strains, locus YOR231W, strain MKK1, stronger effect = lower value 0.985 | S. cerevisiae deletion strains, locus YOR265W, strain rbl2, stronger effect = lower value 0.976 | S. cerevisiae deletion strains, locus YOR270C, strain vph1, stronger effect = lower value 1.02 | S. cerevisiae deletion strains, locus YOR290C, strain snf2, stronger effect = lower value 0.911 | S. cerevisiae deletion strains, locus YOR316C, strain cot1, stronger effect = lower value 0.992 | S. cerevisiae deletion strains, locus YPL051W, strain arl3, stronger effect = lower value 1.01 | S. cerevisiae deletion strains, locus YPL055C, strain LGE1, stronger effect = lower value 0.956 | S. cerevisiae deletion strains, locus YPL078C, strain atp4, stronger effect = lower value 0.928 | S. cerevisiae deletion strains, locus YPL106C, strain sse1, stronger effect = lower value 0.943 | S. cerevisiae deletion strains, locus YPL240C, strain hsp82, stronger effect = lower value 0.992 | S. cerevisiae deletion strains, locus YPL241C, strain CIN2, stronger effect = lower value 0.996 | S. cerevisiae deletion strains, locus YPL256C, strain CLN2, stronger effect = lower value 0.991 | S. cerevisiae deletion strains, locus YPR119W, strain clb2, stronger effect = lower value 0.989 | S. cerevisiae deletion strains, locus YPR141C, strain kar3, stronger effect = lower value 0.981 | S. cerevisiae deletion strains, locus YPR163C, strain tif3, stronger effect = lower value 1 | S. cerevisiae deletion strains, locus YPR167C, strain met16, stronger effect = lower value 0.998 | S. cerevisiae deletion strains, strain wtn01, stronger effect = lower value 0.992 | S. cerevisiae strains, strain wild type, stronger effect = lower value 0.988
